From PubChem
TTR transcr act = increases transthyretin transcription; AID 1117267; actives 1.3% (n = 92,000); activation, % at 16.7 µM; SH-SY5Y TTR promoter Gaussia luciferase, luminescence; 100% = recombinant luciferase protein wells;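 active = activation above the mean of all tested compounds plus 3 SD, cut at about 9.5% in these data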;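 note: cells exposed to compounds for one day before reading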
HuH7 TTR inh = decreases TTR transcription in HuH7 cells in activator counter-screen | inhibition, % at 16.7 µM | actives 4% (n = 1,100) | HuH7 TTR promoter-Gaussia luciferase reporter, luminescence | AID 1117279 | shares compounds with TTR transcr act;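 active = average inhibition above the solvent-only control wells' mean plus 3 SD, cut at about 15% in these data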;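 note: inhibitors lower well luminescence so higher value means more inhibition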
TTR act confirm = confirmation of human transthyretin transcription activators; shares compounds with TTR transcr act; 1,100 tested, under 10 active; SHSY5Y TTR promoter Gaussia luciferase, luminescence; 100% = purified Lucia enzyme wells, no cells; activation, % at 16.7 µM;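 active = mean activation above a set limit taken from the earlier primary screen, cut at about 11% in these data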
Numbers stand for hits; – = inactive. Many of the other results were omitted from the sample, so hits are more common in it than they were.

SMILES | TTR transcr act | others
O=C1c2ccccc2C(=O)N1Cc1cccnc1 | –
CCOC(=O)C(NC(=O)c1ccccc1)(OCC1(CC)COC1)C(F)(F)F (stereo not drawn) | –
Cn1ccs/c1=N\C(=O)Nc1ccccc1 | 52 | HuH7 TTR inh=–;TTR act confirm=–
O=C1Nc2ccccc2C1=O | –
O=C(Nc1ccc(-c2cnco2)cc1)c1ccccc1 | 14 | HuH7 TTR inh=–;TTR act confirm=–
CCCCn1nnnc1C(c1cc2ccccc2o1)N(C)CCc1ccccc1 (stereo not drawn) | –
Cc1ccc(C(=O)Nc2ccc(OCc3ccccc3)cc2)s1 | –
O=C(O)c1ccc(-c2nc3scc(-c4ccccc4)c3c(=O)[nH]2)cc1 | –
CCCC1CCC2(CC1)CCC2OC(=O)Nc1cccc(Cl)c1 (stereo not drawn) | –
COc1ccc(C(=O)Nc2ccc(C(=O)N3CCCC3)cc2)cc1[N+](=O)[O-] | –
Cc1ccc(S(=O)(=O)N[C@H](C(=O)OCC(=O)NC(=O)c2cccn2C)C(C)C)cc1 | –
CCC[C@H]1[C@@H](OC(=O)NCc2cccc(Cl)c2)CC[C@@]23CCCN2C(=O)CCC[C@@H]13 | –
O=C(NNc1nc(N2CCOCC2)nc(N2CCOCC2)n1)c1ccccc1 | 23 | HuH7 TTR inh=–;TTR act confirm=–
COC(=O)C[C@H]1CC[C@@H]2[C@H](COc3ccc(NC(=O)NCc4ccccc4)cc3C(=O)N2C)O1 | –
COc1ccc(C2(C)NC(=O)N(CC(=O)N(c3ccccc3)C3CCS(=O)(=O)C3)C2=O)cc1 (stereo not drawn) | –
Cc1oc(-c2ccccc2)nc1CSc1nc2c(c(=O)[nH]1)CCC2 | 14 | HuH7 TTR inh=–;TTR act confirm=–
COC(=O)c1cnc(Nc2nc(C(N)c3ccccc3Cl)cs2)nc1C(F)(F)F (stereo not drawn) | –
Cc1nc2sc(C(c3ccccc3)N3CC(C)OC(C)C3)c(O)n2n1 (stereo not drawn) | –
CC(NC(=O)c1cc(COc2c(F)cccc2F)on1)c1cnn(-c2ccccc2)c1 (stereo not drawn) | –
COc1ccc(CN2CCN(S(=O)(=O)c3ccccc3)CC2)c(OC)c1OC | 17 | HuH7 TTR inh=–;TTR act confirm=–
Cc1cccc(/C(N)=N/OC(=O)COc2ccc(Cl)c(C)c2)c1 | 11 | HuH7 TTR inh=–;TTR act confirm=–
O=C(N/N=C/c1ccc([N+](=O)[O-])o1)C(=O)Nc1ccc(C(=O)O)cc1 | –
Cc1ccc(CN2CCCCC(NC(=O)Nc3ccccc3)C2=O)cc1 (stereo not drawn) | –
Cc1ccc(NC(=O)c2cccc(NC(=O)CC3SC(N4CCCCC4)=NC3=O)c2)nc1 (stereo not drawn) | 9.8 | HuH7 TTR inh=–;TTR act confirm=–
OC(CN1CCN(c2ccccn2)CC1)Cn1c2ccc(Cl)cc2c2cc(Cl)ccc21 (stereo not drawn) | 36 | HuH7 TTR inh=–;TTR act confirm=–
SMILES | TTR transcr act | others
O=C(COc1ccccc1F)Nc1cc(S(=O)(=O)Nc2cccc(Cl)c2)ccc1O | –
CCOc1cc2[nH]c(=S)n(CCCOC)c(=O)c2cc1OCC | –
COc1cc2c(cc1OC)CN(C1CCC(C(C)(C)C)CC1)CC2 (stereo not drawn) | –
O=C(O)CSc1cnc2ccccc2n1 | –
CCOC(=O)Cc1csc(SCC(=O)N2CCN(c3ccc(OC)cc3)CC2)n1 | –
COc1ccc(CNC(=O)C2(CC3CC(c4ccccc4)=NO3)CCN(C(=O)CCCCCBr)CC2)cc1 (stereo not drawn) | –
Cc1noc(C)c1COc1cccc(C(=O)OCCOc2ccc(F)cc2)c1 | 11.5 | HuH7 TTR inh=–;TTR act confirm=–
Cc1cc(C)c(C#N)c(SCC(=O)N2CCN(Cc3ccccc3)CC2)n1 | –
Cc1ccc(C(=O)O)cc1-c1ccc(/C=C2/NC(=O)N(c3ccccc3)C2=O)o1 | –
CC(C)C[C@H](NC1(C(=O)NC2CCCCC2)CCN(C)CC1)C(=O)NCC(c1ccccc1)c1ccccc1 | –
CCN(CC(=O)Nc1ccc(OC)cc1)C(=O)c1ccc(N2C(=O)CCC2=O)cc1 | –
C[C@@H]1[C@@H](O)C[C@@]2(C[C@H](O)c3cc(F)ccc3O2)O[C@H]1c1ccccc1Cl | –
CCCCN1C(=O)C(=O)N(CC(=O)Nc2ccc(OC(F)(F)F)cc2)C1=O | –
COc1ccc(CNCc2cccc(C)c2)cc1 | –
O=C(NN1CCN(Cc2ccccc2)CC1)c1ccc(Cl)cc1 | –
O=C(COC(=O)c1ccccn1)NCCc1ccc(Cl)cc1 | 10.5 | HuH7 TTR inh=–;TTR act confirm=–
CN1C2=N[C@H](c3ccc(Br)cc3)CC(=O)N2/C(=C\c2ccccc2)[C@@H]1c1ccccc1 | –
CSc1ccc(-c2cnc(N3CCC(C(N)=O)CC3)s2)cc1 | –
Cc1cc([N+](=O)[O-])nn1CCCC(=O)Nc1cc(Cl)ccc1Cl | 14.4 | HuH7 TTR inh=–;TTR act confirm=–
COc1ccc(C(=O)NCCS(=O)(=O)NCc2ccccc2OC)cc1 | –
CCCC1CCC2(CC1)CCC2OC(=S)Nc1cccc(Cl)c1 (stereo not drawn) | –
CSC1=NCCN1C(=O)Cc1ccc(F)cc1 | 10 | HuH7 TTR inh=–;TTR act confirm=–
COc1ccc2[nH]cc(CCNC(=O)/C=C/[C@H]3O[C@@H](n4cnc5c(NC(=O)c6ccccc6)ncnc54)[C@H](O)[C@@H]3O)c2c1 | –
COc1ccc(-c2cnc(NCc3cc4c(cc3[N+](=O)[O-])OCO4)n2C)cc1 | –
COc1ccccc1C(=O)OCC(=O)NC1CCCC1 | –
SMILES | TTR transcr act | others
COc1ccc(-c2nc(C)c(C(C)=O)n2O)cc1 | –
O=C(CSCc1ccc(Cl)cc1)NCc1ccccn1 | 12 | HuH7 TTR inh=–;TTR act confirm=–
O=C(COc1ccc(Br)cc1)Nc1ccc(S(=O)(=O)Nc2ccccn2)cc1 | –
Cc1cccc(OCC(=O)NC2CCCc3ccccc32)c1C (stereo not drawn) | –
Cc1ccc(NS(=O)(=O)c2cccc(C(=O)O)c2)cc1S(=O)(=O)N1CCCCC1 | –
CC12CCC(=O)N1C(C(=O)Nc1nnc(SCc3ccc(F)cc3)s1)CS2 (stereo not drawn) | –
O=C(Cc1ccc(-c2ccccc2)cc1)NCc1ccccc1 | –
CC(=O)c1cccc(Nc2nc(N3CCOCC3)nc(N3CCOCC3)n2)c1 | –
Cc1ccccc1OCC(=O)OCC(=O)N1CCc2ccccc21 | –
CCOC(=O)CCC(NC(=O)CCCCC(=O)NC(CCC(=O)OCC)C(=O)OCC)C(=O)OCC (stereo not drawn) | –
O=C(CCCSc1nc2ccccc2[nH]1)Nc1ccccc1 | –
Cc1ccc(C)n1-c1ccc(C(=O)NCC2CCCO2)cc1 (stereo not drawn) | –
Cc1ccc(SCCN2CCN(C)CCC2=O)cc1 | –
COc1ccc(NC(=O)CO/N=C/C(=O)Nc2ccccc2C)c([N+](=O)[O-])c1 | –
Cc1ccc(CC(=O)OCC(=O)NC2CCCC(C)C2C)cc1C (stereo not drawn) | –
CCC1(c2ccccc2)NC(=O)N(CC(=O)N(c2ccccc2)C2CCS(=O)(=O)C2)C1=O (stereo not drawn) | –
